Rows were chosen to be rich in hits. Some 4.3% of all compounds tested hit in one or more screens of this group.
esBAF inh: SWI/SNF esBAF complex inhibition. mouse ES cells, Bmi1-luciferase knock-in reporter, 24 h; 100% = twice the neutral-well signal. reporter increase, % at 12.5 µM. actives 2% (n = 350,000). AID 602393; in the data active means activation above about 40%; inconclusive means no clear call, values can overlap the other calls;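 further: 0% = median of the plate's neutral control wells and 100% = double that signal; a rise in the Bmi1 reporter signal indicates esBAF inhibition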
HSF1 activator: increases HSF-1 driven luciferase reporter signal. activation, % at 9 µM. AID 504408. actives 1.7% (n = 300,000). NIH3T3-HGL HSF-1 luciferase reporter, MG132, 8 h; 100% = twice DMSO control signal;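 active means mean replicate activation of at least 50% with a set share of replicates each reaching 50%; inconclusive means only one of those two conditions met; inactive means mean below 50% and too few replicates reaching it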;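 further: 0% = median of the neutral control wells and 100% = twice that signal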
MITF TRPM1 HTS: activators of MITF-driven TRPM1 promoter activity in SK-MEL-5 cells; activation, % at 12.5 µM; actives 0.75% (n = 300,000); AID 588334; SK-MEL-5 TRPM1-promoter luciferase, 24 h; % of positive control, neutral wells = 0;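 active means mean activation of at least 80% with every replicate also reaching 80%; inconclusive means mean reaches 80% but some replicate falls short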;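 further: 0% = neutral control wells and 100% = parthenolide positive control wells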
Wnt bcat act: activators of Wnt/beta-catenin signaling; Wnt/beta-catenin reporter cell assay, activator, plate reader; actives 1.2% (n = 300,000); activation, % at 9.35 µM; in the data active means activation above about 30%, passing the limit was not always enough; inconclusive means no clear call, values can overlap the other calls;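 further: 0% = neutral control wells and 100% = positive control wells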
HSF1 inhib: HSF1 inhibition. NIH3T3-HGL HSE-luciferase, MG132-induced, luminescence 8 h; active compounds read low. activity change, negative = inhibition, % at 7.5 µM (by protocol). actives 0.77% (n = 300,000). AID 2098;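 active means more than half of replicate wells show activity change below -50%, luminescence cut by over half; inconclusive means some wells, but at most half, below -50%; inactive means no replicate well below -50%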;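 further: luciferase reports HSF-1 transcriptional activity via heat shock element; 0% = median of DMSO wells and -100% = zero luminescence signal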
SMARCA2 activ: increases SMARCA2 function in MMTV reporter cells | MG213 cells, MMTV-luciferase reporter, dexamethasone, overnight | activation, % at 9.1 µM | actives 1% (n = 370,000) | AID 652017; in the data active means activation above about 7.8%;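 further: 0% = vehicle wells and 100% = reference activator wells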
Active calls of the source: *; ? = inconclusive; nt = no result given.

SMILES	esBAF inh	HSF1 activator	MITF TRPM1 HTS	Wnt bcat act	HSF1 inhib	SMARCA2 activ
N/C(=N\OC(=O)c1ccco1)c1cccc([N+](=O)[O-])c1	nt	14	53	10	6	3
C#CCn1c(=NC(=O)c2ccc(S(=O)(=O)N3CCCc4ccccc43)cc2)sc2cc(S(N)(=O)=O)ccc21	nt	53*	-4	-5	6	-4
O=C(Nc1nc2cc3c(cc2s1)OCCO3)c1ccc([N+](=O)[O-])o1	20	104*	-34	51*	92	5
COc1ccccc1N(C(=O)CCl)c1cn(C(C)=O)c2ccccc12	24	-75	-63	-11	-76*	-12
O=C(NNc1nc2cc3c(cc2s1)OCO3)c1cccc(F)c1	47*	10	56	6	8	4
COc1ccc(N(CC(=O)NCCC2=CCCCC2)S(=O)(=O)c2ccccc2)cc1	9	97*	-12	7	45	-6
CC(=O)Nc1ccc(N=Nc2ccccc2)cc1	nt	60*	63	nt	22	3
CCOc1ccc(-c2c(=O)n(OCc3ccccn3)c3ccccc3[n+]2[O-])cc1	19	9	25	12	-4	4
COCCn1c(C)cc(C(=O)COC(=O)c2ccc([N+](=O)[O-])o2)c1C	-13	-17	-1	0	-5	3
CC(C)C#Cc1cnc2c(c1)C(=O)N([C@H](C)CO)C[C@@H](C)[C@H](CN(C)C(=O)c1ccccn1)O2	1	nt	nt	nt	nt	nt
CC(C)C#Cc1cnc2c(c1)C(=O)N([C@H](C)CO)C[C@H](C)[C@@H](CN(C)C(=O)CCN1CCCCC1)O2	2	nt	nt	nt	nt	nt
O=C(O)CCSc1ncnc2sc(-c3ccccc3)cc12	-82	-65	-66	-4	-64*	-11
COCc1cc(C)nc2sc(C(=O)Nc3ccc(OC)cc3)c(N)c12	33	32	nt	5	6	2
Cc1ccc2nc(Cl)c(/C=C/C(=O)c3ccco3)cc2c1	50*	47	nt	1	30	7
O=C(NC(=S)Nc1cccc(O)c1)C12CC3CC(CC(C3)C1)C2	47*	nt	nt	22	nt	-3
C[C@H](CO)N1C[C@H](C)[C@H](CN(C)Cc2ccncc2)Oc2c(NS(C)(=O)=O)cccc2C1=O	1	nt	nt	nt	nt	nt
Cc1cc(C(=O)COC(=O)c2cc(Cl)ccc2N)c(C)n1Cc1ccco1	nt	-7	106*	10	-7	5
Cc1noc(C)c1S(=O)(=O)Nc1ccc2c(c1)C(=O)N([C@H](C)CO)C[C@H](C)[C@@H](CN(C)S(=O)(=O)c1cccs1)OCCCC[C@H](C)O2	-4	nt	nt	nt	nt	nt
COc1nc(-c2ccccc2)ccc1-c1noc(-c2ccco2)n1	76*	-5	nt	nt	-5	3
Cc1cccc(-n2ncc3c(N4CC(C)CC(C)C4)ncnc32)c1 (stereo not given)	62*	-23	89*	12	-6	6
O=C(C1CC1)N1C[C@@H]2[C@H](c3ccccc31)[C@H](CO)N2C(=O)Nc1cccc(F)c1	-5	nt	nt	nt	nt	nt
C[C@@H]1CN([C@@H](C)CO)C(=O)Cc2cc(NC(=O)CCCCCC(=O)Nc3ccccc3N)ccc2O[C@@H]1CN(C)Cc1ccccc1	-2	nt	nt	nt	nt	nt
COc1cccc(/C=N/NC(=O)CCCC(=O)Nc2ccc(Br)cc2)c1	nt	23	4	-2	4	-2
COc1ccc(N(CC(=O)N2CCc3ccccc32)S(=O)(=O)c2c(C)noc2C)cc1	-3	77*	-12	nt	34	-3
CCCC(=O)Nc1ccc(NC(=O)c2cc3ccccc3o2)c(OC)c1	53*	38	64	2	21	5
SMILES	esBAF inh	HSF1 activator	MITF TRPM1 HTS	Wnt bcat act	HSF1 inhib	SMARCA2 activ
COc1cc(C(=O)N2CCN(C(=O)CC(C)C)CC2)cc(OC)c1OC	-5	-78	-3	-2	-73*	-2
COC(=O)c1ccc(NC(=O)CSc2nnc(-c3ccccc3)n2C)cc1	0	-75	-5	-2	-67*	0
O=C(/C=C/c1ccc(Br)cc1)NC(=O)c1ccccc1O	8	161*	8	10	127	3
CC(C)=NNc1ncnc2nc[nH]c12	nt	nt	nt	-4	nt	4
O=C(NCc1ccc2c(c1)OCO2)[C@@H]1[C@@H](CO)[C@@H]2Cn3c(cccc3=O)[C@H]1N2Cc1ccccc1	3	nt	nt	nt	nt	nt
O=C(C[C@H]1CC[C@H](NC(=O)Nc2cc(F)ccc2F)[C@H](CO)O1)NCCCN1CCOCC1	-3	nt	nt	nt	nt	nt
CCCC(=O)NC1=C(Cl)C(=O)c2ccccc2C1=O	nt	91*	-101	4	91*	-4
Clc1cccc(CNc2ccn3nc(-c4ccco4)cc3n2)c1	25	nt	nt	-2	nt	2
CCc1c(C)nc(Nc2nc(C)c3ccc(OC)cc3n2)[nH]c1=O	23	34	53	6	4	0
c1ccc(-c2nccc(-c3ccc4c(c3)OCO4)n2)cc1	51*	21	17	9	16	1
CCNC(=O)C[C@H]1CC[C@@H]2[C@H](COc3ccc(NC(=O)c4ccccc4)cc3C(=O)N2C)O1	-3	nt	nt	nt	nt	nt
O=C(CCl)Nc1ccc(-c2ccccc2)cc1	nt	-48	-63	-1	?	-11
CSc1cccc(NC(=O)c2cccc3cccnc23)c1	48*	54*	44	12	27	3
COCC(=O)Nc1ccc2c(c1)[C@@H]1C[C@@H](CC(=O)NCc3ccccn3)O[C@@H](CO)[C@@H]1O2	0	nt	nt	nt	nt	nt
Cc1cc(C)c(N=Cc2c(O)c3ccccc3oc2=O)c(C)c1	57*	6	55	0	9	0
Cc1ccc(C(=O)n2cnnc2N)cc1	-3	66*	0	-7	15	-1
Oc1ccc2ccccc2c1CN1CCN(c2ccccc2F)CC1	-6	84*	nt	2	73	1
CC(C)CCn1cnc2c(NCc3ccccc3)ncnc21	46*	28	45	nt	17	0
COc1ccc(C(C[N+](=O)[O-])C2(c3ccc(OC)c(OC)c3)C(=O)c3ccccc3C2=O)cc1 (stereo not given)	nt	214*	-7	nt	146	nt
C[C@@H]1CN([C@@H](C)CO)S(=O)(=O)c2ccc(-c3ccccc3)cc2O[C@@H]1CN(C)Cc1ccccc1	1	nt	nt	nt	nt	nt
CN(CC(=O)Nc1ccc2c(c1)CCC2)CC(=O)Nc1ccccc1Br	nt	-3	-6	-2	1	-5
CN(C)c1ccc(-c2nc3n(n2)C(c2cccnc2)C2=C(CC(C)(C)CC2=O)N3)cc1 (stereo not given)	7	-76	-13	-1	-70*	-1
C[C@@H]1CN([C@@H](C)CO)C(=O)c2cc(NC(=O)NC3CCCCC3)ccc2O[C@@H](C)CCCCO[C@H]1CN(C)C(=O)Cc1ccccc1	7	nt	nt	nt	nt	nt
COc1ccc(C)cc1-n1c(=O)c2ccccc2c2ccccc2c1=O	nt	315*	-7	0	236	-1
C[C@@H]1CN([C@H](C)CO)C(=O)c2cc(NC(=O)Cc3cn(C)c4ccccc34)ccc2O[C@@H]1CN(C)CC1CCCCC1	2	nt	nt	nt	nt	nt

Source: PubChem BioAssay
